# Paper PMC4336329 (PLoS ONE, 2015)
# The whole screen tested about 310,000 compounds, of which about 14,000 (4.5%) showed an effect of 50% or more. The effect is printed as a negative number. Shown is part of a subset that was picked to be rich in strong results.
# Target: human ether-à-go-go-related gene (hERG) potassium channel (human, UniProt Q12809)
# Assay: primary screen, population patch clamp on CHO cells stably expressing hERG; higher = less effect of the substance
# 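Note: peak tail current of the secondary pulse compared with the same well before compound.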
# human ether-à-go-go-related gene (hERG) potassium channel, sequence (Q12809 whole entry, looked up): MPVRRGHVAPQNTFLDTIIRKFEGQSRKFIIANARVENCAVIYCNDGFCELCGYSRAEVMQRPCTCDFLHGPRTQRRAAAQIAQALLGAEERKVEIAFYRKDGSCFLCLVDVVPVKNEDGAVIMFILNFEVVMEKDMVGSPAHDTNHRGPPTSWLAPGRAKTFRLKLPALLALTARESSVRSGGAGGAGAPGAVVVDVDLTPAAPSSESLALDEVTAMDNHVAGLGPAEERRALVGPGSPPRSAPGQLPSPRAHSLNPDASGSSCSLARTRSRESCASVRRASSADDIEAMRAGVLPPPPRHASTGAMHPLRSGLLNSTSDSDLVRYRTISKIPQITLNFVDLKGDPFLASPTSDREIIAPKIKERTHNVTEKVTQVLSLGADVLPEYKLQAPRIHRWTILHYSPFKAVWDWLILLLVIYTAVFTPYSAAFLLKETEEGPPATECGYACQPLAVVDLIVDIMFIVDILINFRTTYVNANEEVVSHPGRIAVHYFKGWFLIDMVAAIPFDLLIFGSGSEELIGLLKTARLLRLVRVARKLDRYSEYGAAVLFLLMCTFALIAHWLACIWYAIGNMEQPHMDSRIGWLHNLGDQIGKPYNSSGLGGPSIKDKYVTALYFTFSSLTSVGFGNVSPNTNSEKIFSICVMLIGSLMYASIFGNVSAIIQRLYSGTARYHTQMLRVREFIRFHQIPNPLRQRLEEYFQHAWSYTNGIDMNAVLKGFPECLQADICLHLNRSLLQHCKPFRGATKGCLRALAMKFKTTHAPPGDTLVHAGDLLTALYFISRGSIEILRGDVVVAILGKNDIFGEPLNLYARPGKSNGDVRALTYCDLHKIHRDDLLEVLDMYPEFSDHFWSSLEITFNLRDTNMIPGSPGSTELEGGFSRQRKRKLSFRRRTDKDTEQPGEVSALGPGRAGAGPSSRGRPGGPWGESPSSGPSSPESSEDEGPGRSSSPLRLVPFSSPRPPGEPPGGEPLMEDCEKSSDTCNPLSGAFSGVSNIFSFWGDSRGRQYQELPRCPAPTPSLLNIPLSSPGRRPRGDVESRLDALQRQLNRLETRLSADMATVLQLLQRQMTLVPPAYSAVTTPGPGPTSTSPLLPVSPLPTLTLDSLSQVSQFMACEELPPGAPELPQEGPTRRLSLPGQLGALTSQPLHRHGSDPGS
row,SMILES,"hERG current change (%, negative = inhibition) at 10uM [%]"
1,CN(C(=O)c1ccc(C#N)cc1)c1nnc(-c2cnccn2)s1,-8.93
2,CC(C)C1NC(=S)N(Cc2ccccc2)C1=O (centres unmarked),5.2
3,CCn1cc(C(=O)NCCCN2CC(C)CC(C)C2)c(=O)c2cc(S(=O)(=O)N(C)C)ccc21 (centres unmarked),-55.5
4,CCOc1ccccc1NC(=O)COc1cccc(-n2cnnn2)c1,-27.2
5,Nc1c(Cl)cc(C2=NCCn3c2c2ccc([N+](=O)[O-])cc2[n+]3[O-])cc1Cl,-54.8
6,CCS(=O)(=O)NCc1csc(-c2ccccc2)n1,18
7,O=C(CCC(F)(F)F)N1CCCC(N2CCN(c3cccc(Cl)c3)CC2)C1 (centres unmarked),-46.8
8,OC1(c2ccc(Cl)cc2)CCN(Cc2nc(-c3cnccn3)no2)CC1,-1.35
9,COc1ccc(-c2nc(CS(=O)CC(=O)NCc3ccccn3)c(C)o2)cc1 (centres unmarked),6.44
10,CCCOc1ccc(/C=N/NC(=O)CN2CCCCC2)cc1,-49.7
11,COc1ccccc1Nc1nc2ccccc2n1C,-3.73
12,COc1ccc(C2/C(=C(/O)c3ccc(Br)cc3)C(=O)C(=O)N2C)cc1 (centres unmarked),-12.7
13,CCc1noc(C)c1C(=O)N1CCOCC1,14.4
14,N#Cc1ccc(COC(=O)CC(NC(N)=O)c2ccc(Cl)cc2)cc1 (centres unmarked),-59.9
15,O=C(NCc1ccccc1)C(=O)Nc1cccc(C(=O)O)c1,4.16
16,C/C=C/c1ccc(OCC(O)CN(C)Cc2ccc(SC)cc2)c(OC)c1.O=C(O)C(=O)O (centres unmarked),-71.2
17,CC(=O)c1ccc(N2CCN(C(=O)CCc3ccccc3)CC2)cc1,-54.1
18,N/C(Cc1ccc([N+](=O)[O-])cc1)=N\OC(=O)C1CCCCC1,-3.44
19,Cc1ccc2c(c1)C(c1ccccc1)N(C(=O)c1ccc(Br)o1)CC(=O)N2 (centres unmarked),-56.9
20,S=C(NC1CCCCC1)N1CCN(C/C=C/c2ccccc2)CC1,-21.8
21,Cc1ccccc1OCCOc1cccc(/C=N/NC(=O)Cc2nnc(N)s2)c1,14.2
22,O=C(COC(=O)c1ccc([N+](=O)[O-])s1)Nc1ncc(C(F)(F)F)cc1Cl,-63
23,CCOC(=O)c1c(C)sc2c1N(C(=O)CN1CCOCC1)c1cc(Cl)ccc1S2,-21.5
24,N/C(=N\OC(=O)c1ccc2ccccc2c1)c1ccncc1,-38.4

row,SMILES,"hERG current change (%, negative = inhibition) at 10uM [%]"
1,COc1ccc(CCNC(=O)C2CCN(Cc3nc(-c4ccccc4C)oc3C)CC2)cc1OC,-79.2
2,COCCn1c(COc2ccc(C)cc2)nc2ccccc21,-11.9
3,O=C(CSc1n[nH]c(=O)[nH]c1=O)c1ccc(Cl)cc1Cl,16.1
4,O=C(CN1CCC(NC(=O)c2ccccc2)CC1)NCc1ccccc1F,-20.6
5,CCOc1cccc2sc(N(CCN(CC)CC)C(=O)c3cccc(N4C(=O)CCC4=O)c3)nc12.Cl,-68.4
6,CC(=O)N(c1ccc2oc(=O)sc2c1)S(=O)(=O)c1cccc2cccnc12,5.98
7,CC(=O)NCCC(=O)Nc1cc(S(=O)(=O)N2CCOCC2)ccc1Oc1ccccc1,-8.45
8,COc1ccc(C/C(N)=N/OC(=O)Cc2ccccc2)cc1,-7.03
9,CCOc1ccc(Nc2nc(N3CCOCC3)nc(N3CCOCC3)n2)cc1,-17.9
10,COc1ccc(-c2cc3nc(C)c(CCC(=O)NCc4ccc(F)cc4)c(C)n3n2)c(OC)c1,-60.4
11,CCOc1ccc(NC(=S)N2CCC(C(O)(c3ccccc3)c3ccccc3)CC2)cc1,-13
12,COCCn1c(SCC(=O)N(C(C)C)C(C)C)nnc1-c1cc2ccccc2cc1O,-15.8
13,COc1ccc(CCNC(=O)CSc2nnc(-c3ccccc3)c3ccccc23)cc1OC,-20
14,Cc1c(C(=O)N2CCC3(CC2)OCCO3)sc2ncnc(N3CCc4ccccc4C3)c12,-33.7
15,COc1ccc(/C=N\NC(=O)c2nn(C)cc2Cl)cc1CN1CCOCC1,-10.6
16,O=C(c1cc2cc(Br)ccc2[nH]1)N1CCc2ccccc21,14
17,NC(=S)Nc1cccc2cnccc12,1.4
18,COc1ccccc1C(O)P(=O)(OCC(C)C)c1ccc(N(C)C)cc1 (centres unmarked),-0.204
19,COc1ccc(S(=O)(=O)N(CC(=O)NCc2cccnc2)c2ccc(F)cc2)cc1OC,4.62
20,CC(C)(O)CCc1c(-c2ccc(O)cc2O)oc2c3c(cc(O)c2c1=O)OC(C)(C)C=C3,13.7
21,CC(C)Oc1ccc(C(=O)Nc2ccc(Cl)c(S(=O)(=O)Nc3ccc(Cl)cc3)c2)cc1,2.46
22,COc1cccc(NC(=O)NCC2CCN(Cc3ccc(F)cc3)CC2)c1,-47.4
23,COc1ccc(-c2noc(CCC(=O)NCCN(C)Cc3ccccc3)n2)cc1,-30.5
